Measured values: PubChem BioAssay (NCATS)
Records with an inconclusive call do not appear. The source made the active and inactive calls. Unless noted, how the calls were made is not given here.

Tests used:
[1] = qHTS profiling of the MIPE4 collection as inhibitors of Plasmodium falciparum (3D7) proliferation (AID 743344);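 further: scaled between DMSO vehicle wells and 0.29 µM artemisinin as full inhibition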; conditions: P. falciparum 3D7 in erythrocytes, SYBR Green DNA fluorescence, 72 h; at 28.5 µM unless noted
Procedure, shortened: (§1)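 Erythrocytes infected with P. falciparum (0.3% parasitemia, 2.5% hematocrit) incubated with compounds 72 h at 37 C, 5% CO2. Lysis with saponin/Triton buffer containing SYBR Green I, overnight at room temperature in the dark; DNA fluorescence (485/535 nm) normalised to 0.29 uM artemisinin and DMSO.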

[2] = qHTS profiling of the MIPE4 collection as inhibitors of Plasmodium falciparum (DD2) proliferation (AID 743345); conditions: P. falciparum Dd2 in erythrocytes, SYBR Green DNA, 72 h; at 28.5 µM unless noted
Procedure, shortened: as §1

[3] = qHTS profiling of the MIPE4 collection as inhibitors of Plasmodium falciparum (DD2) proliferation (Rep 2) (AID 743346); conditions: P. falciparum Dd2 in erythrocytes, SYBR Green DNA, 72 h; at 28.5 µM unless noted
Procedure, shortened: as §1

[4] = High-throughput drug toxicity screening in the BPDCN cell line Cal-1 (AID 1224825); conditions: Cal-1 BPDCN cell viability, qHTS; at 45.8 µM (top of the series) unless noted
Procedure, shortened: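 Cal-1 cells, 500 per well in phenol-red-free RPMI with 10% FBS, exposed to compounds for 48 hours at 37C, 5% CO2. Viability read by CellTiter-Glo luminescence; percent activity normalized to DMSO (100%) and 9.2 uM bortezomib final (0%).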

[5] = qHTS assay for measurement of the activity of small molecule inhibitors on Zika virus induced Caspase-3 activity in human iPSC derived neural progenitor cells (hNPCs) (AID 1224857; active means well fitted curve in the direction sought with a large enough effect; an effect the other way counts as inactive or inconclusive; further: % of control where 0% means no effect; nearly all actives have a fitted effect of over 65% in size)
Procedure, shortened: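 Caspase-3/7 induction by a 6-hour ZIKV infection was quantified with a luminescent Caspase-Glo 3/7 reagent incubated 30 minutes at room temperature. Compounds were preincubated with hNPCs for 1 hour; inhibition was calculated against uninfected and infected control wells.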

[6] = qHTS profiling for inhibitors of Plasmodium falciparum (3D7) proliferation (AID 743322);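 further: infected erythrocytes exposed to compound for 72 h before lysis; 100% = DMSO vehicle wells and 0% = 0.29 µM artemisinin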; conditions: P. falciparum 3D7 proliferation; at 28.7 µM (top of the series)
Procedure, shortened: as §1

[7] = qHTS profiling for inhibitors of Plasmodium falciparum (DD2) proliferation (AID 743323); conditions: lower = more inhibition; at 28.7 µM (top of the series)
Procedure, shortened: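 Parasite DNA quantified by SYBR Green fluorescence (ex 485, em 535 nm) after saponin/Triton lysis and overnight dark incubation. Cultures: 0.3% parasitemia, 2.5% hematocrit, 72 h, 37 C; data scaled between DMSO and 0.29 uM artemisinin.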

[8] = qHTS profiling for inhibitors of Plasmodium falciparum (HB3) proliferation (AID 743324; active means well fitted curve in the direction sought with a large enough effect; an effect the other way counts as inactive or inconclusive;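 further: 100% = DMSO vehicle wells and 0% = artemisinin-treated control wells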); conditions: Plasmodium falciparum HB3 blood-stage proliferation; at 28.7 µM (top of the series)
Procedure, shortened: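 P. falciparum HB3 grown in erythrocytes (0.3% parasitemia, 2.5% hematocrit final) with compound for 72 h at 37 C, 5% CO2. Parasite DNA detected by SYBR Green after saponin/triton lysis overnight; normalized to 0.29 uM artemisinin and DMSO.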

[9] = qHTS profiling of the MIPE4 collection as inhibitors of Plasmodium falciparum (HB3) proliferation (AID 743347);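 further: plate controls were DMSO vehicle wells for no effect and artemisinin wells for full effect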; conditions: P. falciparum HB3 in erythrocytes, SYBR Green DNA, 72 h; at 28.5 µM unless noted
Procedure, shortened: as §1

Row | Compound | parasite growth, % of DMSO control [1] | parasite growth remaining, % of DMSO control (lower = more inhibition) [2] | parasite growth, % of control (lower = inhibition) [3] | viability (% of control) [4] | Potency [5] | remaining parasite growth % (stronger effect = lower value) [6] | activity, percent of control [7] | remaining proliferation (% of control), lower = more inhibition [8] | growth, % of control [9]
1 | Cc1c(Cn2c(C)nc3c(C(=O)O)cc(N4CCOCC4)cc32)cccc1C(F)(F)F | 72.5% | 93.9% | 104% | 70.7% | inactive |  |  |  | 
2 | CCN(CC)CCCCNc1ncc2cc(-c3cc(OC)cc(OC)c3)c(NC(=O)NC(C)(C)C)nc2n1 | 5.7% | 9.87% | 8% |  | inactive | -0.484% | 1.21% | 0.178% | 5.53%
3 | C[C@@H]1CN(CC(=O)Nc2ccc3c(c2)Cc2cccc(-c4cc(=O)cc(N5CCOCC5)o4)c2S3)C[C@H](C)O1 | 7.08% | 20.9% | 9.57% | 13.3% | inactive | -0.753% | 3.61% | -0.663% | 2.59%
4 | O=C(O)c1ccc2c(c1)nc(Nc1cccc(Cl)c1)c1ccncc12 | 6.23% | 9% | 9.96% | 72.1% | inactive | 9.86% | 12.2% | -0.0167% | 4.4%
5 | CCOc1ccccc1OCCNC(C)Cc1ccc(OC)c(S(N)(=O)=O)c1 (configuration not stated) | 65.8% | 84.6% | 54.9% | 97.4% | inactive |  |  |  | 90.8%
